From PubChem BioAssay
Rows were chosen to be rich in hits. Some 12% of all compounds tested hit in one or more screens of this group.
Sm TGR block: S. mansoni TGR enzyme inhibition; Q962Y6; purified TGR, DTNB reduction, TNB absorbance 405 nm; Potency, µM (series often up to 114 µM), without a hit: at the top dose activity change, negative = inhibition, actives largely listed as inhibitors; 3% of 360,000 active; active = well fitted inhibition curve with a large enough effect; inconclusive = small, poorly fitted or top-dose-only effect; inactive = no such curve, though single readings can be large or run the other way; note: potency is the fitted concentration of half-maximal effect; % is set by controls: 0 for no effect and ±100 for the full control effect; nearly all actives have a fitted effect of over 60% in size
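TGR 20 nM + NADPH 100 uM (dispensed conc.), cpd preinc 15 min RT; start with NADPH (500 uM addition) then DTNB (15 mM addition). Kinetic TNB absorbance, 405 nm filter. Four-parameter Hill fit across titration.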
Shiga toxin inh: Shiga toxin inhibition; Vero cells, Shiga toxin protein synthesis inhibition reporter; inhibition, % at 38.7 µM; 9.2% of 290,000 active; in the data active = inhibition mostly above about 28%, no sharp cut-off; inactive = mostly below about 43%; note: 0% is about no effect
FMDV inh: foot and mouth disease virus antiviral activity | 1.2% of 410,000 active | Potency, µM (titrated, usually from 57.9 µM), for the others: at the highest dose activity change, negative = inhibition, usual class: inhibitors | FMDV antiviral cell-based qHTS; calls by dose curve; tested in HEK293T cells; note: read-out not given here; potency is the fitted concentration of half-maximal effect; % is set by controls: 0 for no effect and ±100 for the full control effect; nearly all actives have a fitted effect of over 45% in size
CHX counter: affects cycloheximide protein synthesis inhibition readout, counter-screen. cell reporter, cycloheximide protein synthesis inhibition counterscreen. max response, %. 12% of 300,000 active; in the data active = max response mostly above about 13%, no sharp cut-off; inactive = mostly below about 14%; note: read at 38.3 µM for the half of the compounds with a filed dose; 0% is about no effect
* hit, by the source's call; i = inactive; ? = inconclusive; . = not tested or not shown; [ ] = another dose, or the depositor's remark.

SMILES	Sm TGR block	Shiga toxin inh	FMDV inh	CHX counter
Cc1ccc(-c2ccccc2NC(=O)C2C3C=CC(C3)C2C(=O)O)o1 (stereo not drawn)	35µM*	16	9%	13
COc1ccc(C)cc1NC(=O)C1CCN(S(=O)(=O)c2ccc3[nH]c4c(c3c2)CCCCC4)CC1	0%	.	-3%	.
CC(C)N1CCCC(C)(C(=O)Nc2ccc3c(c2)OCO3)C1 (stereo not drawn)	.	.	-6%	.
COc1ccc(NC(=O)Nc2cccc3ccccc23)c(OC)c1	0%	-3	-12%	-1
CCOC(=O)N1CCC2(CC1)OC(=O)C(C)=C2C(=O)NCc1ccccc1OC	-3%	.	-6%	.
CC(C)OC(=O)NC(C)(C)COC(=O)Nc1cccc(Cl)c1	-28%	-2	-17%	14*
N#Cc1ccc2c(c1)C[C@]1(CCCCN3C(=O)c4ccccc4C3=O)OC3=C(C(=O)OC4(CCCCC4)C3)C2O1	-34%[22.9 µM]	i	.	-1
Cc1sc(NC(=O)/C=C/c2ccco2)c(C(=O)O)c1C	40µM*	56	14%	25*
COc1ccc2nc(N3CCCCC3)c(C#N)cc2c1	-10%	124*	25%	64*
COc1ccc(/C(C#N)=C/c2ccccn2)cc1	-1%	110*	16%	60*
Cn1ccs/c1=N\C(=O)Nc1ccccc1	0%	75*	48%	66*
Cc1nn(CC(=O)Nc2ccc3c(c2)nc2n3CCN(C3CCCCC3)C2)c(=O)c2ccccc12	18µM*	-12	-30%	-1
CCn1cc(CNC(=O)NC2CCCCC2)c(C)n1	-16%	65*	29%	19*
COc1ccc(CNC(=O)Cn2cc([N+](=O)[O-])cn2)cc1	.	.	1%	.
COc1ccc2c(c1)-c1nc(-n3ncc(C(=O)NCc4cccc(C)n4)c3C3CC3)ncc1CC2	.	.	-17%	.
C=C(C)Cn1c(=O)c2c(nc3n2CCN3c2cccc(Cl)c2C)n(C)c1=O	8%	-12	22µM*	-4
CC1S/C(=N/N=C/c2ccco2)N(Cc2ccc(F)cc2)C1=O (stereo not drawn)	32µM*	57*	2%	30*
Fc1ccc(-c2ncc3ccccn23)cc1	-14%	33	32%	33*
CCOC(=O)c1cccc(C(=O)Nc2nc3ccc(OC)cc3s2)n1	2%	39*	20%	21
Cc1ccc(-c2n[nH]c(=S)n2-c2ccccc2)cc1	-23%	-4	-22%	-1
Cc1c(-c2ccc(/C=N/NC(=O)C(=O)Nc3ccccc3F)o2)cccc1[N+](=O)[O-]	-4%	11	16%	-3
O=C(COC(=O)c1ccc2ncsc2c1)NCc1cccc(Cl)c1	15%	.	7%	.
Cc1ccc(NC(=O)c2cc(-c3cc(Cl)ccc3O)n[nH]2)cc1C	8%	-6	17%	-5
CCc1ccccc1NC(=O)C1CCCN(c2ncnc3onc(C)c23)C1 (stereo not drawn)	1%	.	?	.
Cn1ccsc1=NC(=O)c1ccccc1OC(F)F	-7%	-22	0%	9
SMILES	Sm TGR block	Shiga toxin inh	FMDV inh	CHX counter
Cc1ccc(C)c(CSCc2nc3ccccc3[nH]2)c1	1%	-1	?	4
COc1ccc(-c2nnc(SCCOc3cccc(C)c3)n2N)cc1	0%	-5	-13%	2
COCCNc1nc2c(c(=O)n(C)c(=O)n2C)n1Cc1c(F)cccc1Cl	-2%	.	?	.
COc1cc(OC)c(NC(=O)C(C)n2c(=O)cc(-c3ccccc3)c3c(C)nn(C)c32)cc1Cl (stereo not drawn)	-6%	.	-22%	.
COc1cccc(/C=C/c2ccc3cccc(O)c3n2)c1OC	0%	127*	2%	58*
COc1cc(CN2CCN(c3cccc(C)c3C)CC2)cc(OC)c1O	32µM*	-6	-3%	0
O=C(NCc1ccccc1)c1ccc2c(c1)CCN2S(=O)(=O)c1ccc(Cl)cc1	1%	.	-12%	.
CCOc1cc(C(=O)N=c2sccn2C)ccc1OC(F)F	-9%	71	37%	35*
CCC(=NCc1ccco1)c1c(O)n(-c2ccc(Cl)cc2)c(=O)[nH]c1=O	40µM*	-3	-25%	1
COc1cccc(CCNC(=O)c2cnc3sc(N4CCCCCC4)nn3c2=O)c1	7%	.	?	.
CCOC(=O)c1c(S(=O)(=O)N2CCC(C(=O)Nc3ccccc3OC)CC2)c(C)n(CC)c1C	-1%	.	-17%	.
Brc1ccc(CN2CCc3nc(Nc4ccccc4)ncc3C2)s1	-7%	.	16%	.
COc1cc(NC(=O)CN(C)S(=O)(=O)c2ccc3[nH]c4c(c3c2)CCCC4)cc(OC)c1OC	6%	.	?	.
O=C(c1ccccc1)c1ccc(Oc2ncccn2)cc1	9%	197	44%	58*
O=C(/C=C/c1cccc([N+](=O)[O-])c1)c1cccs1	-21%	-6	-90%	9
O=C(NNC(=O)c1cccc2ccccc12)c1ccc(F)cc1	.	.	17%	.
Cc1occc1C(=O)N/N=C/c1c(O)ccc2ccccc12	-17%	90*	53%	36*
Cc1ccccc1CSCc1nc2ccccc2[nH]1	-7%	39*	5%	32*
CCc1ccc(/C=C\C(=O)N2CCc3ccccc3C2)cc1	13%	43*	22%	13*
C=CCSc1nc2sc(C)c(C)c2c(=O)n1CC=C	16µM*	12	-16%	1
COc1ccc(N2CCN(C(=O)CSc3ncnc4c3cnn4-c3ccccc3C)CC2)cc1	-13%	-10	?	-3
O=C(O)c1cccc(CSc2nnc(-c3ccco3)o2)c1	0%	21	.	9
COc1cccc(NC(=O)/C=C/c2ccc([N+](=O)[O-])cc2)c1	-29%	47*	25%	39*
COC(=O)c1c(NC(=O)c2cc3ccccc3c(=O)o2)sc2c1CCCC2	-4%	.	-11%	.
Cc1ccc([C@@H]2[C@@H]3C(=O)N(C)C(=O)[C@@H]3[C@]3(C)C(=O)N(Cc4ccccc4)CC(=O)N23)o1	45µM*	-1	25%	-1
SMILES	Sm TGR block	Shiga toxin inh	FMDV inh	CHX counter
Cc1ccc(-c2cn(-c3ccccc3)c3[n+]2CCCS3)cc1	2%	32	10µM*	-3
CCc1ccc(-c2cc3c(N4CCN(c5ccccc5)CC4)nccn3n2)cc1	1%	.	15%	.
O=C(NNc1nc2ccccc2nc1C(F)(F)F)c1ccccc1	16%	5	-4%	-5
CN1CCN(c2cc(N3CCN(C(=O)c4ccco4)CC3)c3c4c(onc24)-c2ccccc2C3=O)CC1	10µM*	-19	?	1
CCCNC(=O)/C=C/c1ccc(C(C)C)cc1	-2%	64*	48%	47*
CCCOc1ccc(CNC(=O)Cc2cccs2)cc1	11%	108*	38%	46*
